# MITF inh = inhibitors of human MITF | inhibition, % at 2.6 µM | O75030 | AlphaScreen MITF homodimerization, bead proximity signal | actives 0.91% (n = 650,000); in the data active = inhibition above about 50%
# Target sequence (O75030 whole entry, looked up): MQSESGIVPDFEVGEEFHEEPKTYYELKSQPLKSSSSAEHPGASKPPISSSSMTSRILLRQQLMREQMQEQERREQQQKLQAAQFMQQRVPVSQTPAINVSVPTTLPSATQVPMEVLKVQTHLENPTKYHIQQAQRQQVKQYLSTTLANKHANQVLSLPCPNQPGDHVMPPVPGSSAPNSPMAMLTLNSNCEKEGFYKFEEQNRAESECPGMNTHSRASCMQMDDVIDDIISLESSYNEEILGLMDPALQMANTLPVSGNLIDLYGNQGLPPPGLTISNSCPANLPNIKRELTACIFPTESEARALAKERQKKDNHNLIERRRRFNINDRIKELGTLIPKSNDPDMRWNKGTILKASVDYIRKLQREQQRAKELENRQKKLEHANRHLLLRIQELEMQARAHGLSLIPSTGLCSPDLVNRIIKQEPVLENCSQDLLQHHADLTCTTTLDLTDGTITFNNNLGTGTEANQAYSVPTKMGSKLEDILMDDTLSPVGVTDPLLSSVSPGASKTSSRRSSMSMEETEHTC
# FBW7 act = human FBW7 E3 ligase activation, primary screen; Q969H0; AlphaScreen FBW7–phospho-cyclin E peptide binding, activator screen; normalized activity (activation), % at 26.1 µM; actives 0.13% (n = 650,000); in the data active = normalized activity above about 1.9%;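 also: purified mutant Fbw7 with reduced substrate affinity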
# TEAD-YAP block = TEAD-YAP interaction inhibition. HEK-TIYL cells, TEAD-Gal4/YAP UAS-luciferase luminescence. actives 1.4% (n = 640,000). inhibition, % at 9.12 µM; in the data active = inhibition above about 32%
# GPR151 ag = activates the human receptor GPR151; actives 1% (n = 650,000); Q8TDV0; PathHunter beta-arrestin GPR151 cells, luminescence; activation, % at 11.2 µM; AID 1508602; in the data active = activation above about 4.9%
# GPR151 confirm = confirmation of human GPR151 activators; shares compounds with GPR151 ag; GPR151 PathHunter beta-arrestin cells, luminescence, 90 min; % of EA-reagent control over plate median; activation, % at 11.2 µM; 6,700 tested, under 10 active; AID 1508609;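 active = mean percent activation across replicates above the confirmation screen cutoff of 4.91%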
# GPR119 counter = activates human GPR119 in a GPR151 counter-screen; shares compounds with GPR151 ag; GPR119 PathHunter beta-arrestin cells, luminescence, 90 min; 0 = compound-well median, 100 = enzyme-acceptor control; activation, % at 11.2 µM; actives 0.3% (n = 6,700); AID 1508611;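 active = mean percent activation in the counterscreen above 29.09%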;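 also: counterscreen on off-target GPR119 to flag nonselective hits from the GPR151 activator screen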
# Hits are given with their value; 0 = inactive; - = no result given; ! = not confirmed by another sample. Hits are enriched below; roughly 3.5% of the tested compounds scored in any of these assays.
SMILES,MITF inh,FBW7 act,TEAD-YAP block,GPR151 ag,GPR151 confirm,GPR119 counter
COc1cccc(NC2=NCC(=O)N2Cc2ccc(F)cc2)c1,0,0,0,6.0,0,0
C=CCN1C(=O)/C(=C/c2ccco2)S/C1=N/S(=O)(=O)c1cccs1,0,0,0,0,-,-
COCCN1C(=O)/C(=C/c2ccccc2OC)SC1=S,0,0,0,0,-,-
CCOC(=O)c1ccc(N2C(=O)CC(Cc3ccc(C)cc3)C2=O)cc1 (centres undefined),0,0,0,0,-,-
COCCNC(=O)/C(C#N)=C/c1c(Oc2cc(C)cc(C)c2)nc2c(C)cccn2c1=O,0,0,0,0,-,-
COc1cccc(C(=O)N(c2cccc(Cl)c2)C2C=CS(=O)(=O)C2)c1OC (centres undefined),0,0,0,0,-,-
COc1ccc(CCNc2ccnc(Nc3ccc4ncccc4c3)n2)cc1,63.0,0,51.5,5.9,0,0
COC(=O)C1=C(C)N=c2s/c(=C\c3c(F)cccc3Cl)c(=O)n2C1c1ccccc1 (centres undefined),0,0,0,5.3,0,0
COC(=O)c1c(NC(=O)c2ccco2)sc(C(=O)Nc2cccc(C)c2)c1C,0,0,0,6.4,0,0
CCCOc1ccc(N2C(=O)C3C(C2=O)C2(C)CC3(C)CC2=O)cc1 (centres undefined),0,0,0,7.8,0,0
COc1cc([N+](=O)[O-])ccc1NC(=O)Nc1ccc(Cl)cc1F,0,0,0,6.2,0,0
CN(C)c1ccc(NC(=O)CSc2nc3[nH]ncc3c(=O)n2-c2ccccc2)cc1,0,0,0,0,-,-
CCOc1ccccc1/C=C1/C(=O)ON=C1C,0,0,0,0,-,-
Cc1ccc(OCC(=O)N/N=C/c2ccc([N+](=O)[O-])o2)cc1C,0,0,0,0,-,-
COC(=O)c1ccccc1NC(=O)C(C)C,0,0,0,5.3,0,0
CCc1cccc(NC(=O)C2CCCC2)c1,0,0,0,10,0,0
COc1ccc2c(=O)c(-c3ccc4c(c3)OCCO4)coc2c1,0,0,0,0,-,-
Cc1cc(C(=O)NN2CCOCC2)c(C)o1,0,0,0,7.6,0,0
O=C(Nc1ccc2oc(-c3cccc4c(Br)cccc34)nc2c1)c1cc([N+](=O)[O-])ccc1Cl,0,0,0,0,-,-
O=C1CCC(=O)N1c1ccc(CSc2nnnn2C2CCCCC2)cc1,0,0,0,6.9,0,0
COc1ccc(O[C@H]2C=C[C@@H](c3ccccc3)O[C@@H]2CO)cc1,0,0,-,0,-,-
O=C(CNC(=O)c1ccc(Cl)cc1)NCC(=O)OCC(=O)c1ccc([N+](=O)[O-])cc1,0,0,0,0,-,-
COc1ccccc1C1(O)CCN(Cc2cccnc2)CC1,0,0,0,0,-,-
Oc1c(C=Nc2ccc(Cl)cc2)sc2ccccc12,0,0,0,0,-,-
N#CCSc1nc2cc(C(=O)N3CCN(c4ccccc4)CC3)ccc2c(=O)n1C1CCCCC1,0,0,0,11.1,0,0
SMILES,MITF inh,FBW7 act,TEAD-YAP block,GPR151 ag,GPR151 confirm,GPR119 counter
O=C(c1cnsn1)N1CCOc2ccc(C(O)CCc3ccccc3)cc2C1 (centres undefined),0,0,0,5.3,0,0
COc1ccc(/C=C(/NC(=O)c2ccccc2Cl)C(=O)NCC(=O)O)cc1,0,0,0,0,-,-
CCOC(=O)C1=C(C)N=c2s/c(=C\c3ccco3)c(=O)n2C1c1cccs1 (centres undefined),0,0,0,7.5,0,0
CCc1cc2c(SCC(=O)c3cccs3)ncnc2s1,0,0,0,5.1,0,0
COc1ccc(Br)cc1C(=O)N/C(=C\c1ccc([N+](=O)[O-])cc1)C(=O)Nc1cc(Cl)ccc1C,0,0,0,0,-,-
Fc1ccc(C2CC(c3ccc(Cl)cc3)=NN2c2ccc(Cl)cc2Cl)cc1 (centres undefined),0,0,0,0,-,-
CC(C)(C)c1ccc(OCCN2C(=O)C(=O)c3ccccc32)cc1,0,0,0,5.4,0,0
O=C(N/N=C/c1cc([N+](=O)[O-])ccc1O)C12CC3CC(CC(C3)C1)C2,0,0,0,5.1,0,0
Cc1ccc(NC(=O)NC23CC4CC(CC(C4)C2)C3)cc1,0,0,0,5.6,0,0
O=C(CSc1cnccc1C(F)(F)F)NCCc1ccccc1,0,0,0,0,-,-
Cc1ccc(/C=C2\SC(=S)N(CCCC(=O)N3CCOCC3)C2=O)cc1,0,0,0,0,-,-
Cc1ccc(NC(=S)N(Cc2ccccc2)Cc2cccs2)cc1,0,0,0,0,-,-
CCOC(CNc1nc(OC)cc(OC)n1)(OCC)c1ccccn1,0,0,0,5.0,0,0
CC(=O)Nc1nnc(COc2ccc(Br)cc2)s1,0,0,0,7.9,0,0
CCC(=O)N1c2ccc(S(=O)(=O)N3CCN(c4ccccc4)CC3)cc2CC1C (centres undefined),0,0,0,0,-,-
O=[N+]([O-])c1ccc(-c2nsc3c(N4CCN(Cc5cccnc5)CC4)ncnc23)cc1,0,0,0,0,-,-
CCC1C(=O)NCCN1Cc1ccc2c(c1)CN(Cc1ccc(Cl)cc1)CCO2 (centres undefined),0,0,0,0,-,-
CC1CCCCN1c1ncccc1C(=O)NC1CCCC1 (centres undefined),0,0,0,6.4,0,0
CC1=C(C)OC(C)(C(=O)/C=C/c2ccccc2)CC1 (centres undefined),0,0,0,0,-,-
Cc1cccc(CN2CCN3C(=O)[C@H](Cc4ccc(Cl)cc4)NC(=O)[C@H]3C2)c1,0,0,0,0,-,-
NC(=O)c1c(NC(=O)c2cccc3ccccc23)sc2c1CCC2,0,0,0,0,-,-
COc1ccc(NC(=O)CSC2=C(C#N)C(c3ccco3)C3=C(CCCC3=O)N2)cc1 (centres undefined),0,0,0,0,-,-
COc1cc2sc(=NC(=O)C3COc4ccccc4O3)n(C)c2cc1OC (centres undefined),0,0,0,6.6,0,0
O=C1CCCN1CCn1cnc2c(NCc3cccc(C(F)(F)F)c3)nc(Nc3ccc(N4CCOCC4)cc3)nc21,0,0,0,5.6,0,0
COc1ccc(NC(=O)Nc2ccc(F)cc2F)c([N+](=O)[O-])c1,0,0,0,5.0,0,0
CCOC(=O)CSc1nc2cc3c(cc2c(=O)n1CCCC(=O)NCc1ccc(OC)cc1)OCO3,0,0,0,0,-,-
CCNC(=O)C(C)Oc1ccc(Cl)cc1C (centres undefined),0,0,0,5.5,0,0
O=C(Nc1cc(-c2cccs2)nn1CCO)C1c2ccccc2Oc2ccccc21,0,0,0,8.0,0,0
CCOc1cccc(OCCn2ccnc2)c1,0,0,0,0,-,-

# Compound activity as filed in PubChem BioAssay.
